Assay [1] addresses T1, Ephrin type-B receptor 1 (Homo sapiens) (UniProt P54762).
T1 sequence (whole entry): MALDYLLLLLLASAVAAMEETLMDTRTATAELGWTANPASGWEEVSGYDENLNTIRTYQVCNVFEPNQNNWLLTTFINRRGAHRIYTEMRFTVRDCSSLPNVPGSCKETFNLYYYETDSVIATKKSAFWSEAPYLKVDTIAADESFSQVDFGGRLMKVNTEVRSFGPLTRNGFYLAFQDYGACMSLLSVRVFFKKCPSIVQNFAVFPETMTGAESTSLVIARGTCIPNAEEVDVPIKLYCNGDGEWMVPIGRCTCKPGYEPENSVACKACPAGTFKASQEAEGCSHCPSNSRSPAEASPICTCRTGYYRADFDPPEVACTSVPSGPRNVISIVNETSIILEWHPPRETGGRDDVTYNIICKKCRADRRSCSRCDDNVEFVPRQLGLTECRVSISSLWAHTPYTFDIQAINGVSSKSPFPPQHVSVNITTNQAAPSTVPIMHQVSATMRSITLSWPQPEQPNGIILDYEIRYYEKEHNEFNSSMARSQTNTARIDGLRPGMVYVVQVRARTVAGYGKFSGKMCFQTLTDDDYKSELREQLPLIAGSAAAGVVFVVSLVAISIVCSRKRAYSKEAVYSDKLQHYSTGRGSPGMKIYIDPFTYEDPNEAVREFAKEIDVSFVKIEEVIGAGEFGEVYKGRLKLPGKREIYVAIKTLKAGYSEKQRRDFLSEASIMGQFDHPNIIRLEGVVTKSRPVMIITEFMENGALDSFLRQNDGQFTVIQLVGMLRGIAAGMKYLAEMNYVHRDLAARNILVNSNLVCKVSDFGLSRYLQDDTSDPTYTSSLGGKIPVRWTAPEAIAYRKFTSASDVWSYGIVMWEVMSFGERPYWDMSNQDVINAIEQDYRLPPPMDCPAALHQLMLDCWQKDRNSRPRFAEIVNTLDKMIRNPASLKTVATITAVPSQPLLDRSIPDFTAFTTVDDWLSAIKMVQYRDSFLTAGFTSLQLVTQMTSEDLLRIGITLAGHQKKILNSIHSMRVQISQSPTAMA
Conditions: at 10 µM; call rule not given here.

Assay [2] addresses T2, Ephrin type-B receptor 2 (Homo sapiens) (UniProt P29323).
T2 sequence (whole entry): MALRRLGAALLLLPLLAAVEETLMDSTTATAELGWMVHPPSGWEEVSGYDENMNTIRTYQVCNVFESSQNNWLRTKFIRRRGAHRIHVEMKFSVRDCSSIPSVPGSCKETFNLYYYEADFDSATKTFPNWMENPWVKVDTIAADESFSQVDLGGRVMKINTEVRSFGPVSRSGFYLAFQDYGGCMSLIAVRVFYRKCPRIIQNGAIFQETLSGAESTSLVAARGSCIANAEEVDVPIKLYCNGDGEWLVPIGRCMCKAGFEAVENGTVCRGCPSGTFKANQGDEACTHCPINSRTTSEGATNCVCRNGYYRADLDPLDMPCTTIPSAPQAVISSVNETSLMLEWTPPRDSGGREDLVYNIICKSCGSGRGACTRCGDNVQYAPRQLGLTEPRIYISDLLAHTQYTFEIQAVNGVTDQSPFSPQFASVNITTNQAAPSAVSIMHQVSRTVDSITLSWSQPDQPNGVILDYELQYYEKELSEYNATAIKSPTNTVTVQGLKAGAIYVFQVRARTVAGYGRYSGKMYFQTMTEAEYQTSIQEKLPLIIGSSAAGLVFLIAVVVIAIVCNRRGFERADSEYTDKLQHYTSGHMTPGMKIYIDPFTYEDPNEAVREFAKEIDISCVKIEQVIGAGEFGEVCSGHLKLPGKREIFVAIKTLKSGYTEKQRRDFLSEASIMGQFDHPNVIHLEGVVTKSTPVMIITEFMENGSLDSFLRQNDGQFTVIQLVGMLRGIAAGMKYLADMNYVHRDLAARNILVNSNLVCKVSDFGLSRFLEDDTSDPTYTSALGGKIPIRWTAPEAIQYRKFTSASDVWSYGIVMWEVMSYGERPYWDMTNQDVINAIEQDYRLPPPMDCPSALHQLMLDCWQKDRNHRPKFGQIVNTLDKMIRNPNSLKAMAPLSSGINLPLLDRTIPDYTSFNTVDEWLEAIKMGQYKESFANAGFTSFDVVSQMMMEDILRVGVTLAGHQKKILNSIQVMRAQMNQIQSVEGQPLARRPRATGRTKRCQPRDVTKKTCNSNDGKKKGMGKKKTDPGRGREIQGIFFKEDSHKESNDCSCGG
Conditions: at 1 µM.

The target of assay [3] is T2, Ephrin type-B receptor 2 (Homo sapiens). Conditions: at 10 µM.
Assay [4] concerns the target T3, Ephrin type-B receptor 3 (Homo sapiens) (UniProt P54753).
T3 sequence (whole entry): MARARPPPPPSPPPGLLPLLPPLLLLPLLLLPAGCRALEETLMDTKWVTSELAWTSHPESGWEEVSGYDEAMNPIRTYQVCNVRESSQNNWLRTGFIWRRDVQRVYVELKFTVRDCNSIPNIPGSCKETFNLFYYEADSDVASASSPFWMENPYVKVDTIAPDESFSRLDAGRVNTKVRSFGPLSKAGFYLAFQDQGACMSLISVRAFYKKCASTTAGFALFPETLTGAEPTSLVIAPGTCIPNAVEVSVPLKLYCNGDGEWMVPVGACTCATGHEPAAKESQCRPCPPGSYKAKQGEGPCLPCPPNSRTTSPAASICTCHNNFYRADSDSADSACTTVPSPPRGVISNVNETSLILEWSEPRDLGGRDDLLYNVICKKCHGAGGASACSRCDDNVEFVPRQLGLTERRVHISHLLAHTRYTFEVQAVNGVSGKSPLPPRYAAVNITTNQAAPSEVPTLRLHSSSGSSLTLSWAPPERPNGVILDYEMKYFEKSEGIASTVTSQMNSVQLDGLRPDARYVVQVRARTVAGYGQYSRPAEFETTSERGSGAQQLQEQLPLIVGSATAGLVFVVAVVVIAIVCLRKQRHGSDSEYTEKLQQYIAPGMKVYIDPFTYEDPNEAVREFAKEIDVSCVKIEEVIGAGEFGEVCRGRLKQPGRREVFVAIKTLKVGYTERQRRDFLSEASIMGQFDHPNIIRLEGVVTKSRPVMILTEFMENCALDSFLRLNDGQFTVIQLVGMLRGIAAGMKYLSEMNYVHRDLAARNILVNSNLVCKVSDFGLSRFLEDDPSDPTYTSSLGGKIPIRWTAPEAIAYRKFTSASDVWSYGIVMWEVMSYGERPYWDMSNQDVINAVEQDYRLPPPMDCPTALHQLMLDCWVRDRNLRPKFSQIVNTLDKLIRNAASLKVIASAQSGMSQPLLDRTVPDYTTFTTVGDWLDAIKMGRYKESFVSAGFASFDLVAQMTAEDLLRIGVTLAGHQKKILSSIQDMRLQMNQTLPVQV
Conditions: at 1 µM.

Assay [5] concerns the target T3, Ephrin type-B receptor 3 (Homo sapiens). Conditions: at 10 µM.
Assay [6] concerns the target T4, Ephrin type-B receptor 4 (Homo sapiens) (UniProt P54760).
T4 sequence (whole entry): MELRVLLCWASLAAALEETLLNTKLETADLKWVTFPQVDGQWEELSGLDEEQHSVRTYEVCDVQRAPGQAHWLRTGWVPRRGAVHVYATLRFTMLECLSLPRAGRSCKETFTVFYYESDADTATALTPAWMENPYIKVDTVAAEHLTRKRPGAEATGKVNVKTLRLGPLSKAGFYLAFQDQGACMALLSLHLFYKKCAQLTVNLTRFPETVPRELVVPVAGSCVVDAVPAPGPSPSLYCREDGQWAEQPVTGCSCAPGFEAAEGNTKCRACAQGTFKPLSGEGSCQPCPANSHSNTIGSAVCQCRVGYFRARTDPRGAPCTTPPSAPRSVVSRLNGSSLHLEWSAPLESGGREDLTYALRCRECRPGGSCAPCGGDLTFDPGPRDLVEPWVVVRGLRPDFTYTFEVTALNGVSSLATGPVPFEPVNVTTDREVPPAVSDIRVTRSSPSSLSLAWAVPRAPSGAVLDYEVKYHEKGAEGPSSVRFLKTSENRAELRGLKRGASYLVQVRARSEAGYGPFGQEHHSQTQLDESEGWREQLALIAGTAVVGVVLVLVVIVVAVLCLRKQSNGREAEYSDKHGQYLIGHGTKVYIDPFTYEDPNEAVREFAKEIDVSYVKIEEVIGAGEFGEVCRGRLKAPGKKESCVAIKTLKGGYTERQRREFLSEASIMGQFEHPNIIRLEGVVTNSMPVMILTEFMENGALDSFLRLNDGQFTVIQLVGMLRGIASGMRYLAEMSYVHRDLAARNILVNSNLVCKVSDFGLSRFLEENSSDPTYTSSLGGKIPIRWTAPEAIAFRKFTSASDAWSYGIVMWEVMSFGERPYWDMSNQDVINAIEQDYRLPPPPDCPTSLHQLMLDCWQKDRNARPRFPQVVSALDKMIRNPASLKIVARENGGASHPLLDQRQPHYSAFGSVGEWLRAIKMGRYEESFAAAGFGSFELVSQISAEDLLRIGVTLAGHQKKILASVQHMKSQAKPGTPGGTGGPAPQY
Conditions: at 1 µM.

The target in assay [7] is T4, Ephrin type-B receptor 4 (Homo sapiens). The settings on record: at 10 µM.
Assay [8] deals with Receptor tyrosine-protein kinase erbB-4 (Homo sapiens) (UniProt Q15303). The settings on record: at 1 µM.
For assay [9] the target is unchanged. The settings on record: at 10 µM.
Assay [10] concerns the target Focal adhesion kinase 1 (Homo sapiens) (UniProt Q05397). Conditions: at 1 µM.

Chain of Receptor tyrosine-protein kinase erbB-4 (Homo sapiens) (Q15303 whole entry): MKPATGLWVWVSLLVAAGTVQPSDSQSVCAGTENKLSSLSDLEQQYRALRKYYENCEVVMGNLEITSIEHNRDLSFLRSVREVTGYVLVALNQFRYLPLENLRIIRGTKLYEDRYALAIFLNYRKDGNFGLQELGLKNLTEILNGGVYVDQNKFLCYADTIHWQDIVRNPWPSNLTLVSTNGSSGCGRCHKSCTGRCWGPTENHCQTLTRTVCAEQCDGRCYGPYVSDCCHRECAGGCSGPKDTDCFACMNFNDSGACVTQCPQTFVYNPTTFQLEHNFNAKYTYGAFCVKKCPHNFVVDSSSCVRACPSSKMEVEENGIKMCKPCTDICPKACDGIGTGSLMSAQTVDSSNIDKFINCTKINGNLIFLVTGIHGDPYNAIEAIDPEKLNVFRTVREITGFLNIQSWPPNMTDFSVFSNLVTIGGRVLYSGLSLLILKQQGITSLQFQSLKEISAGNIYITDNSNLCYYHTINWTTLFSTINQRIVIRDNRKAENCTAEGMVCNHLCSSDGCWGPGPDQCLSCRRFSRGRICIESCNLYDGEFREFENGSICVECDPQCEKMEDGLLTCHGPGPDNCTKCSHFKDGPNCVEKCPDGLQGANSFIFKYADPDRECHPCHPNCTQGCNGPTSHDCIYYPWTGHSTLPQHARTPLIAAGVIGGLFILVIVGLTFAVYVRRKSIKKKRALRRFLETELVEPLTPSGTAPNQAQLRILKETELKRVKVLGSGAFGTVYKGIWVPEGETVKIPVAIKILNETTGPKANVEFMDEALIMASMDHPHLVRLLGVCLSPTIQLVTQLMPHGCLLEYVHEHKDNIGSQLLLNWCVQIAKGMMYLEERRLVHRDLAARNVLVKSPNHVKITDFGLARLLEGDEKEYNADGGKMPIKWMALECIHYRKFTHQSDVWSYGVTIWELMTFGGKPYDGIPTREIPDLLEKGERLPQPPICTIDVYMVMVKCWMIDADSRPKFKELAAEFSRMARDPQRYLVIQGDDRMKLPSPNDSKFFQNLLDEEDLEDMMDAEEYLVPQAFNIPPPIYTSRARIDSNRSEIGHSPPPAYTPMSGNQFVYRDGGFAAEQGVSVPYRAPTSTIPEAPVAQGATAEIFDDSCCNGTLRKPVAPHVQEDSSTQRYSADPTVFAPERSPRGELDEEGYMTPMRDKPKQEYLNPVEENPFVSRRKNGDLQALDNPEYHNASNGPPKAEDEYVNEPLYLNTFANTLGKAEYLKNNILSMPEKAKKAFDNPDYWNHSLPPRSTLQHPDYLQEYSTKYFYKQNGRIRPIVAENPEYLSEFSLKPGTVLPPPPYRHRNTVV
Chain of Focal adhesion kinase 1 (Homo sapiens) (Q05397 2-1052 limits assumed): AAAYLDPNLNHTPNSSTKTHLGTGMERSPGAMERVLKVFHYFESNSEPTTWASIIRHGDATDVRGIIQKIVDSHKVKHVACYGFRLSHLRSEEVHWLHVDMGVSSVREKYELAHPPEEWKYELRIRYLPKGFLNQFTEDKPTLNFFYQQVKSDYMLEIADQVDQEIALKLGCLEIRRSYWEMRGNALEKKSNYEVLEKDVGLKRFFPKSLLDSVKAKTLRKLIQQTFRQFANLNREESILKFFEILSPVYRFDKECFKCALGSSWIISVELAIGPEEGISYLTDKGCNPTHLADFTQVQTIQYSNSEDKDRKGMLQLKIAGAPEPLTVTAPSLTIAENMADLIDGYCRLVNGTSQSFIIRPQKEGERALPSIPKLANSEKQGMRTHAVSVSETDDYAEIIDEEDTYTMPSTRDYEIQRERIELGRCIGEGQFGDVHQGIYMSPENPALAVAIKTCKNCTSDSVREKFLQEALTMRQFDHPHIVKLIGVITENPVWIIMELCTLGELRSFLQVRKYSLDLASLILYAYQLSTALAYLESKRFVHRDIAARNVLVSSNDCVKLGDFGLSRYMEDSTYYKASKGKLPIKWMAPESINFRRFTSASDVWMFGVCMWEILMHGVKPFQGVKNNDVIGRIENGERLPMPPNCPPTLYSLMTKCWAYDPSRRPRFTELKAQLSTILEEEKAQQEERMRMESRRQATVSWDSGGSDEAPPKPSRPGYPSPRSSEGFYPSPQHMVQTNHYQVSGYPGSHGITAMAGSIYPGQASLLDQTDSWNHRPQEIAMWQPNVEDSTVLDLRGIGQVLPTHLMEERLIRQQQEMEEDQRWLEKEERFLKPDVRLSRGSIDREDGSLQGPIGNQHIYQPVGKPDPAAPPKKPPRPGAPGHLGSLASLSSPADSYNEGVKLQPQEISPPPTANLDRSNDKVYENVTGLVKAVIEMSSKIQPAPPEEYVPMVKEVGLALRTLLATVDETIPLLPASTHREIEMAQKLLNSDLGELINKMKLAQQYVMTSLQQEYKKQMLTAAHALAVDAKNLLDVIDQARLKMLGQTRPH

Turning to `Ic1cccc(CSc2nnc(-c3ccncc3)o2)c1`, the residual activity (commonly the signal under treatment as a percentage of the control signal) in assay [1] is 84%; in [2], 106%; in assay [3], 109%; in assay [4], 104% (inactive); in assay [5], 101%; in assay [6] it was 84%. The residual activity in [7] turned out to be 84%; in [8], 94%; in assay [9], 91%; in assay [10], 96%.

For the origin of these results see ChEMBL document CHEMBL2218924, “A broad activity screen in support of a chemogenomic map for kinase signalling research and drug discovery” (Biochem J, 2013).
